This note sets out measurements from PubChem BioAssay.

The source made the active and inactive calls.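 Rule for the calls: active = mean duplicate potentiation above the buffer control mean plus 5 SD of buffer wells; inactive = the rest.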

Potassium voltage-gated channel subfamily KQT member 2 (Rattus norvegicus), sequence (O88943 whole entry, looked up): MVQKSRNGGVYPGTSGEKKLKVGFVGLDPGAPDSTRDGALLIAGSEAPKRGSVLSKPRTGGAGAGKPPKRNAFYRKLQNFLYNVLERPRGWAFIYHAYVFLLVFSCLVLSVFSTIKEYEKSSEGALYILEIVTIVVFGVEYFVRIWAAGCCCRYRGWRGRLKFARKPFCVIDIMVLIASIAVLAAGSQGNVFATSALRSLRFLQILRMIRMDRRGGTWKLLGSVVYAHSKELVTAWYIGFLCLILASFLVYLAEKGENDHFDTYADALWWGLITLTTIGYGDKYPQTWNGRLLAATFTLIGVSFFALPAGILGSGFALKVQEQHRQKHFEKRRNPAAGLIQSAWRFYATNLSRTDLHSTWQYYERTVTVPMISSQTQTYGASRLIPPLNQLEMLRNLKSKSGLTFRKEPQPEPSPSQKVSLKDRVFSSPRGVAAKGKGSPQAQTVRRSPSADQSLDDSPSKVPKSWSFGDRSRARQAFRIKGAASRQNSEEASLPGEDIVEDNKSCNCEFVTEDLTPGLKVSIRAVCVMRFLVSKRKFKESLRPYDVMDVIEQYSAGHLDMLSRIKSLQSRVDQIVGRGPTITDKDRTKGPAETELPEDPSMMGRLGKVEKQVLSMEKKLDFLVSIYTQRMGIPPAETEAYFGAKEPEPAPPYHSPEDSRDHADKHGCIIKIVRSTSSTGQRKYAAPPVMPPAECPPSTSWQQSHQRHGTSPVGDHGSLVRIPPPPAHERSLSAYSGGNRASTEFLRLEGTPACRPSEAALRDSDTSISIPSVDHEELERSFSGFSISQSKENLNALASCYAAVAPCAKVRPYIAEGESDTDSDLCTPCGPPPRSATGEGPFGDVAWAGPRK

The test addresses Potassium voltage-gated channel subfamily KQT member 2 (Rattus norvegicus) (UniProt O88943). In words: KCNQ2 thallium flux enhancement – KCNQ2-CHO-K1 cells, selectivity assay for KCNQ1 potentiator project (AID 493009).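 Note: assay conditions were tuned for KCNQ1 rather than KCNQ2 modulators; signal is max minus min fluorescence divided by baseline after thallium stimulus.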 The following applies: FluxOR thallium flux fluorescence, at 10 µM; active compounds read high, scaled: buffer 0, activator control 100.
On to `O=C(O)CSc1cc(NS(=O)(=O)c2ccc(Br)cc2)c2ccccc2c1O`, for which the outcome was inactive. As to `Oc1c(N=NC(=S)Nc2ccccc2F)c2ccccc2n1Cc1ccccc1`, the potentiation is 183% (active).

With `CC1(C)Cc2c(sc(/N=C/N3CCCCCC3)c2C#N)C(C)(C)N1`, the result was inactive. In the case of `Cc1ccccc1NC(=S)NC(=O)c1cc(-c2ccccc2)nc2ccccc12`, the potentiation is 158% (active). With `Cc1ccc(O)c(C(=O)CC(=O)c2ccc(Cl)cc2)c1`, the outcome was inactive. `Cc1cccc(NC(=S)NNC(=O)c2csc3c2CCC(C)C3)c1` (stereo not given): the potentiation is 248% (active). `COc1ccc(C)cc1NC(=O)C1C2C=CC(C2)C1C(=O)O` (stereo not given): the outcome was inactive. For `CCOc1ccc(/C=C2/SC(=O)NC2=S)cc1`, the potentiation is 379% (active). Regarding `O=C(c1ccc(Cl)cc1)c1c[nH]c(C(=O)C(Cl)(Cl)Cl)c1`, the outcome was inactive. Same read-out and setting: next, `CCOC(=O)Cc1csc(NC(=O)CSc2nnnn2-c2ccc(C)cc2C)n1`: “inactive”. Take `CN(C)CCCNc1nc2sc3c(c2c(=O)n1CCc1ccccc1)CCCCC3`: the result was inactive. The same measure, in the same setting: as for `CCOc1ccc2c(c1)C(NC(C)=O)C(=O)N2CCN1CCOCC1` (stereo not given), the entry is “inactive”. With `S=c1nc(-c2ccc(Br)cc2)[nH]c2ccccc12`, the potentiation is 538% (active).

Regarding `CCOC(=O)C1(CC2CCCCO2)CCN(Cc2cc3ccccc3[nH]2)CC1` (stereo not given), the result was inactive.

For the molecule `O=C(COc1ccccc1[N+](=O)[O-])Nc1cccnc1`, the potentiation was 172% (active). In the case of `CCc1ccc2c(c1)c(N=NC1=NC(=O)CS1)c(O)n2C`, the result was inactive. On to `S=c1nc(C2CCCCC2)[nH]c2ccccc12`, for which the potentiation is 160% (active). The same measure, in the same setting: as for `CCSC(=S)c1c(C)[nH]n(-c2ccccc2)c1=O`, the figure is 184% (active). In the case of `CC(C)c1nc(Cl)c(C#N)c2c1CCC2`, the outcome was inactive.

For the molecule `COCCOC(=O)N/C=C\c1nc2ccccc2c(=O)[nH]1`, the result was inactive. On to `Cc1cc(C)n(CC(=O)N2CCCC(N3CCN(c4ccccc4C)CC3)C2)n1` (stereo not given), for which the potentiation was 206% (active). As for `Cn1c(=O)c2c3c(sc2n2c(SCC(N)=O)nnc12)CC(C(C)(C)C)CC3` (stereo not given), the result was inactive. Still for that read-out and setting: as for `CN(Cc1cn[nH]c1-c1ccc2c(c1)OCO2)C1CCOCC1`, the entry is “inactive”. On to `C=CCn1c(-c2cc(-c3ccc(C)cc3)nc3ccccc23)n[nH]c1=S`, for which the potentiation was 170% (active). `COc1ccc(C(=O)CC(=O)C(=O)Nc2ccc(C)c(Cl)c2)cc1`: the outcome was inactive. On the same count and under the same terms, next, `CN1C(=O)C2(Oc3ccccc3C3CC(c4ccccc4)=NN32)c2ccccc21` (stereo not given): “inactive”.

As for `C/C(=N\NC(=O)c1cccc(F)c1)c1ccc(Br)s1`, the outcome was inactive. As for `O=C(NC(=S)Nc1ccccc1N1CCCC1)c1ccccc1Br`, the potentiation is 202% (active). On to `CCOc1ccc(NC(=O)CN(C)C(=O)c2c(-c3c(F)cccc3Cl)noc2C)cc1OCC`, for which the result was inactive. The same measure, in the same setting: as for `COc1cc(-c2nnc(COC(=O)c3cccn3C)o2)cc(OC)c1OC`, the entry is “inactive”. As to `COc1cccc(C2=NOC(C(=O)NCc3cccs3)C2)c1` (stereo not given), the outcome was inactive. For `Cc1ccc(-c2cc(-c3n[nH]c(=S)o3)c3ccccc3n2)cc1`, the potentiation was 512% (active). Still for that read-out and setting: as for `COc1ccccc1-c1cc(C(=O)Nc2cccnc2)no1`, the figure is 398% (active).

In the case of `Nc1nc(C23CC4CC(CC(C4)C2)C3)cs1`, the potentiation was 168% (active). Consider `CC(C)NC(=O)C1CCN(c2ccc(S(=O)(=O)N3CCOCC3)cc2Cl)CC1`, for which the outcome was inactive. Still for that read-out and setting: next, `COC(=O)c1ccc(NC(=S)NC(=O)c2c(Cl)cnn2C)cc1`: “inactive”. On to `Cc1ccc(O)c(C(=O)CC(=O)c2cccc(F)c2)c1`, for which the potentiation is 159% (active). On to `Cc1ccc(C)c(NC(=S)NC(=O)c2cncc(Br)c2)c1`, for which the outcome was inactive. Same read-out and setting: as for `Cc1cccc2sc(N(CCCN(C)C)C(=O)CCS(=O)(=O)c3ccccc3)nc12`, the entry is “inactive”; as for `O=C(Nc1cccc(S(=O)(=O)NC2=NCCC2)c1)c1c(F)cccc1Cl`, “inactive”.
